In PubChem BioAssay AID1159580 (chemical genetic matrix, 2015):
“And” between values parts separate entries of the source, which are not always exact repeats. Equal entries are not always repeated. The whole screen tested about 5,500 compounds, of which about 2,000 (36%) were called active. Not shown: some 18% with an inconclusive outcome. No stated cut-off is given here; in the data, active means normalized growth mostly below about 0.91 (no sharp cut-off); inconclusive means no clear call, values can overlap the other calls; inactive means mostly above about 0.92. This is one part of the list.

Assay: chemical genetic growth profiling, strain panel (AID 1159580);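 further: tested at 20 µM; growth read once vehicle control cultures reached saturation at 30 °C; 1 = growth at the plate median or of vehicle wells; lower values mean less growth of the strain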
Details: growth OD

Measured: normalized growth

C=C(C)[C@@H]1[C@H]2OC(=O)[C@@H]1[C@]1(O)C[C@H]3O[C@]34C(=O)O[C@H]2[C@]14C
inactive: S. cerevisiae deletion strains, locus YAL013W, strain DEP1, hits give low values 0.985 | S. cerevisiae deletion strains, locus YBR021W, strain FUR4, hits give low values 1.01 | S. cerevisiae deletion strains, locus YBR229C, strain ROT2, hits give low values 0.947 | S. cerevisiae deletion strains, locus YCL029C, strain bik1, hits give low values 0.997 | S. cerevisiae deletion strains, locus YDL035C, strain GPR1, hits give low values 0.987 | S. cerevisiae deletion strains, locus YDL074C, strain BRE1, hits give low values 1.02 | S. cerevisiae deletion strains, locus YDL101C, strain DUN1, hits give low values 0.98 | S. cerevisiae deletion strains, locus YDL134C, strain PPH21, hits give low values 0.988 | S. cerevisiae deletion strains, locus YDL185W, strain tfp1, hits give low values 1 | S. cerevisiae deletion strains, locus YDL192W, strain arf1, hits give low values 0.99 | S. cerevisiae deletion strains, locus YDR101C, strain arx1, hits give low values 1 | S. cerevisiae deletion strains, locus YDR150W, strain NUM1, hits give low values 0.971 | S. cerevisiae deletion strains, locus YDR162C, strain NBP2, hits give low values 0.987 | S. cerevisiae deletion strains, locus YDR318W, strain mcm21, hits give low values 1.01 | S. cerevisiae deletion strains, locus YDR388W, hits give low values 1.01 | S. cerevisiae deletion strains, locus YDR502C, strain sam2, hits give low values 0.994 | S. cerevisiae deletion strains, locus YEL061C, strain CIN8, hits give low values 0.987 | S. cerevisiae deletion strains, locus YER110C, hits give low values 0.973 | S. cerevisiae deletion strains, locus YER155C, strain BEM2, hits give low values 0.999 | S. cerevisiae deletion strains, locus YER167W, strain BCK2, hits give low values 1 | S. cerevisiae deletion strains, locus YGL078C, strain dbp3, hits give low values 0.994 | S. cerevisiae deletion strains, locus YGL086W, strain mad1, hits give low values 0.99 | S. cerevisiae deletion strains, locus YGL248W, strain PDE1, hits give low values 0.98 | S. cerevisiae deletion strains, locus YGR078C, strain PAC10, hits give low values 1.01 | S. cerevisiae deletion strains, locus YGR135W, strain pre9, hits give low values 1 | S. cerevisiae deletion strains, locus YGR229C, strain SMI1, hits give low values 1.01 | S. cerevisiae deletion strains, locus YGR252W, strain gcn5, hits give low values 0.95 | S. cerevisiae deletion strains, locus YHR030C, strain SLT2, hits give low values 0.996 and 1.03 | S. cerevisiae deletion strains, locus YHR079C, strain IRE1 (second series), hits give low values 1 | S. cerevisiae deletion strains, locus YHR079C, strain IRE1, hits give low values 0.993 | S. cerevisiae deletion strains, locus YHR094C, strain hxt1, hits give low values 0.996 | S. cerevisiae deletion strains, locus YHR129C, strain ARP1, hits give low values 1 | S. cerevisiae deletion strains, locus YHR200W, strain rpn10, hits give low values 1 | S. cerevisiae deletion strains, locus YIL066C, strain RNR3, hits give low values 0.97 | S. cerevisiae deletion strains, locus YIL073C, strain SPO22, hits give low values 0.982 | S. cerevisiae deletion strains, locus YIL125W, strain kgd1, hits give low values 0.99 | S. cerevisiae deletion strains, locus YIR030C, strain dcg1, hits give low values 0.99 | S. cerevisiae deletion strains, locus YJL095W, strain BCK1, hits give low values 1.02 and 0.989 | S. cerevisiae deletion strains, locus YJL134W, strain LCB3, hits give low values 0.984 | S. cerevisiae deletion strains, locus YJL168C, strain set2, hits give low values 1 | S. cerevisiae deletion strains, locus YJL187C, strain SWE1 (second series), hits give low values 0.986 | S. cerevisiae deletion strains, locus YJR043C, strain POL32, hits give low values 1.02 | S. cerevisiae deletion strains, locus YJR066W, strain TOR1, hits give low values 0.962 | S. cerevisiae deletion strains, locus YJR075W, strain HOC1, hits give low values 1 | S. cerevisiae deletion strains, locus YKL009W, strain mrt4, hits give low values 0.96 | S. cerevisiae deletion strains, locus YKL068W, hits give low values 0.997 | S. cerevisiae deletion strains, locus YKL085W, strain MDH1 (second series), hits give low values 0.996 | S. cerevisiae deletion strains, locus YKL085W, strain MDH1, hits give low values 0.996 | S. cerevisiae deletion strains, locus YKL190W, strain CNB1, hits give low values 1 | S. cerevisiae deletion strains, locus YKR001C, strain vps1, hits give low values 1.01 | S. cerevisiae deletion strains, locus YLR039C, strain RIC1, hits give low values 0.972 | S. cerevisiae deletion strains, locus YLR058C, strain SHM2, hits give low values 0.964 | S. cerevisiae deletion strains, locus YLR102C, strain apc9, hits give low values 1 | S. cerevisiae deletion strains, locus YLR113W, strain HOG1, hits give low values 0.982 | S. cerevisiae deletion strains, locus YLR262C, strain YPT6, hits give low values 0.93 | S. cerevisiae deletion strains, locus YLR268W, strain sec22, hits give low values 1.07 | S. cerevisiae deletion strains, locus YLR330W, strain CHS5, hits give low values 0.983 | S. cerevisiae deletion strains, locus YLR342W, strain FKS1 (second series), hits give low values 1.01 | S. cerevisiae deletion strains, locus YLR371W, strain rom2, hits give low values 0.988 | S. cerevisiae deletion strains, locus YLR418C, strain cdc73, hits give low values 0.998 | S. cerevisiae deletion strains, locus YML016C, strain PPZ1, hits give low values 0.982 | S. cerevisiae deletion strains, locus YML032C, strain rad52, hits give low values 1.02 | S. cerevisiae deletion strains, locus YML124C, strain tub3, hits give low values 0.992 | S. cerevisiae deletion strains, locus YMR078C, strain ctf18, hits give low values 1 | S. cerevisiae deletion strains, locus YMR223W, strain ubp8, hits give low values 0.983 | S. cerevisiae deletion strains, locus YMR263W, strain SAP30, hits give low values 1.01 | S. cerevisiae deletion strains, locus YMR307W, strain GAS1, hits give low values 0.987 | S. cerevisiae deletion strains, locus YNL067W, strain RPL9B, hits give low values 1.02 | S. cerevisiae deletion strains, locus YNL128W, strain TEP1, hits give low values 0.976 | S. cerevisiae deletion strains, locus YNL153C, strain GIM3, hits give low values 0.998 | S. cerevisiae deletion strains, locus YNL183C, strain NPR1, hits give low values 0.954 | S. cerevisiae deletion strains, locus YNL233W, strain BNI4, hits give low values 1 | S. cerevisiae deletion strains, locus YNL250W, strain rad50, hits give low values 0.975 | S. cerevisiae deletion strains, locus YNL271C, strain bni1, hits give low values 1.01 | S. cerevisiae deletion strains, locus YNL298W, strain CLA4, hits give low values 0.999 | S. cerevisiae deletion strains, locus YNL307C, strain MCK1, hits give low values 0.987 | S. cerevisiae deletion strains, locus YNL322C, strain KRE1, hits give low values 0.994 | S. cerevisiae deletion strains, locus YNR052C, strain pop2, hits give low values 1 | S. cerevisiae deletion strains, locus YOL006C, strain TOP1, hits give low values 1.03 | S. cerevisiae deletion strains, locus YOL012C, strain htz1 0.801 | S. cerevisiae deletion strains, locus YOL147C, strain pex11, hits give low values 0.991 | S. cerevisiae deletion strains, locus YOR061W, strain CKA2, hits give low values 0.976 | S. cerevisiae deletion strains, locus YOR069W, strain VPS5, hits give low values 0.98 | S. cerevisiae deletion strains, locus YOR136W, strain idh2, hits give low values 0.986 | S. cerevisiae deletion strains, locus YOR144C, strain elg1, hits give low values 0.997 | S. cerevisiae deletion strains, locus YOR184W, strain ser1, hits give low values 0.985 | S. cerevisiae deletion strains, locus YOR231W, strain MKK1, hits give low values 1.02 | S. cerevisiae deletion strains, locus YOR316C, strain cot1, hits give low values 0.995 | S. cerevisiae deletion strains, locus YPL055C, strain LGE1, hits give low values 0.978 | S. cerevisiae deletion strains, locus YPL241C, strain CIN2, hits give low values 0.994 | S. cerevisiae deletion strains, locus YPL256C, strain CLN2, hits give low values 1.05 | S. cerevisiae deletion strains, locus YPR119W, strain clb2, hits give low values 0.991 | S. cerevisiae deletion strains, locus YPR141C, strain kar3, hits give low values 0.981 | S. cerevisiae deletion strains, locus YPR163C, strain tif3, hits give low values 1 | S. cerevisiae deletion strains, locus YPR167C, strain met16, hits give low values 1 | S. cerevisiae deletion strains, strain wtn01, hits give low values 1.02 | S. cerevisiae strains, strain wild type, hits give low values 0.981
